# In the library only some 9.3% were active in any assay of this set; here they are far more common.
# NPC1 promoter act: activators of NPC1 promoter; Huh7 NPC1 promoter luciferase reporter, 24 h; Potency, µM (highest dose often 9.22 µM), inactives show top-dose activation, usual class: activators; 320,000 compounds, 2.4% hits; AID 485313; further: % of control where 0% means no effect; nearly all actives have a fitted effect of over 60% in size
#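 Stably transfected Huh7 (NPC1 promoter→luciferase), 1500 cells/well in Opti-MEM + 10% FBS, 2 h settle, then compound 24 h at 37 °C. Luminescence after 10 min with Amplite reagent.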
# ELG1 DNA repair: blocks ELG1-dependent DNA repair in HEK293T cells; HEK293T ELG1-luciferase reporter, luminescence, 16 h; DNA damage induced by 5-fluorouridine; Potency, µM (series often up to 46.1 µM), for inactives: at the highest dose activity change, negative = inhibition, actives largely listed as inhibitors; 330,000 compounds, 2.3% hits; AID 504467; further: on the % scale 0 is the no-effect control and ±100 the full control effect; nearly all actives have a fitted effect of over 55% in size
#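 HEK293T cells expressing luciferase-tagged ELG1 (2,000/well) received 5-Fluorouridine plus compound or DMSO for 16 hr at 37 °C. Luciferase was read by ONE-Glo luminescence after 30 min at room temperature.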
# Rab9 promoter act: activators of Rab9 promoter; Huh7 Rab9 promoter-luciferase reporter, luminescence, 24 h; 320,000 compounds, 2.8% hits; Potency, µM (titrated, usually from 9.22 µM), for the others: at the top dose activation, negative = inhibition, hits mostly activators; AID 485297; further: % of control where 0% means no effect; nearly all actives have a fitted effect of over 60% in size
#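 Quantitative HTS format; Huh7 Rab9-luciferase reporter cells (1500/well) receive compound 2 h post-plating, incubate 24 h at 37 °C, then get luciferase reagent for 10 min before luminescence reading.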
# SMN2 splice enh: increases expression of the SMN2 splice variant. AID 1458. HEK293 SMN2-luciferase splicing reporter, luminescence, 30-36 h. Potency, µM (doses to about 46.1 µM), for inactives: top-dose activity change, positive = activation, actives largely listed as activators. 210,000 compounds, 2.8% hits; further: % of control where 0% means no effect; nearly all actives have a fitted effect of over 55% in size
#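 HEK293 cells carry an SMN2 minigene-luciferase reporter in which exon 7 inclusion puts luciferase in frame. Cells were seeded at 2000 cells/well, attached for 10-12 hours, then exposed to compounds for 30-36 hours at 37C before ONE-Glo luminescence.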
# ELG1 genotoxic: inducers of genotoxicity in HEK293T ELG1-luciferase cells; HEK293T ELG1-luciferase reporter, luminescence, 16 h; Potency, µM (top dose mostly 46 µM), for the others: at the top dose activity change, positive = activation, usual class: activators; 330,000 compounds, 1.3% hits; further: % of control where 0% means no effect; nearly all actives have a fitted effect of over 60% in size
#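 HEK293T cells expressing luciferase-tagged ELG1 were treated with compound or DMSO for 16 hr at 37°C. Luciferase activity was then read after 30 min with ONE-Glo at room temperature; rising signal flags genetic stress.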
# FLuc counter: firefly luciferase modulation, counter-screen for miR-21 project; P08659; purified FLuc, Km substrates, luminescence inhibition; Potency, µM (doses to about 57.5 µM), for inactives: at the top dose activity change, negative = inhibition, hits mostly inhibitors; 360,000 compounds, 6.9% hits;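 further: plate controls were vehicle for no effect and reference inhibitor for full effect; nearly all actives have a fitted effect of over 55% in size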
# Target sequence (P08659 whole entry, looked up): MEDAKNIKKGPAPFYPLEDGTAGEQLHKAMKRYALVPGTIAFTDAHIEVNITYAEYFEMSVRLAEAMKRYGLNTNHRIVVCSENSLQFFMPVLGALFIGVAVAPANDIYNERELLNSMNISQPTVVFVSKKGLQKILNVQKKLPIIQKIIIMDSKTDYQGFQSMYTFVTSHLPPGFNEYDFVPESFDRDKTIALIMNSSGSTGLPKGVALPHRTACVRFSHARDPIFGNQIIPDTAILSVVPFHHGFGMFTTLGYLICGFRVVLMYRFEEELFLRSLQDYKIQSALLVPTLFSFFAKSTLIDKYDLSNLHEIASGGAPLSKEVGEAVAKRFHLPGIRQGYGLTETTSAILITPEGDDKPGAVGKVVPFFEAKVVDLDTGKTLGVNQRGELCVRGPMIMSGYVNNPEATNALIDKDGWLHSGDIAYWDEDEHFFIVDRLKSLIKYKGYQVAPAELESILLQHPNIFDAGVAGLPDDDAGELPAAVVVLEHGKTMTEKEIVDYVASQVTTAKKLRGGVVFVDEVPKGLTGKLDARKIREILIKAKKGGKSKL
#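 Biochemical qHTS of compounds, final roughly 60 µM downward over six points, against 10 nM purified firefly luciferase using Km concentrations of substrates (10 uM D-luciferin, 10 uM ATP) in Tris acetate pH 7.5 buffer; luminescence output.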
# Active calls of the source: *; ? = inconclusive; / = no result given; [ ] = dose if it differs, or a comment. The call rests on the fitted dose curve; in most records, active means well fitted curve in the direction sought with a large enough effect; inconclusive means small, poorly fitted or top-dose-only effect, or another doubt; inactive means no such curve, though single readings can be large; an effect the other way counts as inactive or inconclusive. Potency means the concentration at half of the fitted maximal effect.
SMILES,NPC1 promoter act,ELG1 DNA repair,Rab9 promoter act,SMN2 splice enh,ELG1 genotoxic,FLuc counter
O=C(NNC(=O)c1ccc(NC(=O)c2ccccc2)cc1)c1ccc(F)cc1,1%,4%,8%,/,18µM*,1%
Nc1cnn([C@@H]2O[C@H](CO)[C@@H](O)[C@H]2O)c(=O)n1,/,/,/,22µM*,/,/
CCOC(=O)c1c(-c2ccccc2)oc2ccc(OCc3ccc(C)cc3)cc12,/,/,/,-4%,/,-3%
CC1=C(c2ccc(C(C)C)cc2)S(=O)(=O)N=C1N1CCC(C(=O)NCCc2ccco2)CC1,/,/,/,/,/,-7%
Cc1ccc(NC(=O)CCc2c(C)nn(-c3ccc(N4CCCCC4)nn3)c2C)cc1,1.6µM*,?,?,/,10%[9.26 µM],11µM*
COCc1nnc(NC(=O)c2sc3ccccc3c2Cl)s1,?,?,?,8%,?,5.4µM*
O=C(NCCc1ccccc1)c1cnc(Cl)c(Cl)c1,19%,?,14%,/,13%,24µM*
Cc1ccccc1Nc1c(-c2ccc(N3CCOCC3)cc2)nc2ccccn12,/,/,/,11µM*,/,0.24µM*
CS(=O)(=O)c1ccc(-c2nnc(NC(=O)c3cccc(N4C(=O)CCC4=O)c3)o2)cc1,-2%,13%,-2%,/,4%,?
NC(=NC(=O)c1ccccc1)N1N=CCC1c1ccccc1 (configuration not stated),-6%,4%,-12%,2%,2%,-4%
CCOC(=O)c1c(N)sc(C(=O)Nc2ccc3c(c2)OCO3)c1C,0.32µM*,?,0.1µM*,-43%,0.37µM*,0.43µM*
CN(C)Cc1ccccc1-c1ccc2ncnc(NCc3ccccc3)c2c1,/,/,/,-10%,/,/
CCOC(=O)c1c(NC(=O)c2ccc(S(=O)(=O)N(CC(C)C)CC(C)C)cc2)sc2c1CCN(CC)C2,/,/,/,/,/,4%
COCCn1ccc2c(OCC(=O)NCCc3ccc(OC)c(OC)c3)cccc2c1=O,1%,?,-5%,/,-1%,0%
COc1ccc(-c2oc3ccccc3c2C#CC(C)(C)O)cc1,-8%,13µM*,-1%,/,-4%,-12%
COCCCNC(=O)Cn1c(=O)n(CCCC(=O)NCc2ccc(C)cc2)c(=O)c2ccccc21,/,/,/,-4%,/,-2%
CCCCn1c(N)c(N(CC(C)C)C(=O)CSc2n[nH]c(-c3ccc(C)cc3)n2)c(=O)[nH]c1=O,1%,?,0%,/,4%,11µM*
O=C1OCCC1Sc1nnnn1-c1ccc(Cl)cc1 (configuration not stated),-4%,-16%,-2%,/,0%,11µM*
O=C(Nc1cccc(S(=O)(=O)N2CCCCCC2)c1)c1ccc(Cl)nc1,/,21µM*,/,/,-10%,/
COc1ccc2[nH]cc(CCNC(=O)Nc3cccc(F)c3)c2c1,/,/,/,-36%,/,0%
COc1cc(OC)cc(-c2sc3ccc(OC)cc3c2-c2ccc(O)cc2)c1,/,?,/,/,2%,/
Cc1cc(N2CCOCC2)nc2ccc(NC(=O)CCC(=O)N3CCCC(C)C3)cc12 (configuration not stated),4µM*,?,?,13µM*,?,21µM*
COc1ccc(C(=O)OC(C)C(=O)Nc2cc(C(F)(F)F)ccc2Cl)c(OC)c1OC (configuration not stated),-3%,21µM*,-3%,-29%,-4%,2%
Cc1ccc(Cl)cc1N1CCN(C(=O)CCn2c(=O)c3cccn3c3cccnc32)CC1,/,/,/,/,/,-2%
CCn1c(SCC(=O)N/N=C(\C)c2ccncc2)nnc1-c1ccc(C)cc1,3%,?,0%,/,-4%,-7%
COc1cccc(C(=O)Nc2ccccc2-c2nc(-c3ccc(C)cc3)no2)c1,/,/,/,/,/,1%
O=C(c1cnsn1)N1CCC(CO)(Cc2cccc(F)c2)CC1,?,?,3.2µM*,/,?,13µM*
O=C(O)c1ccc(Cn2nnc3sc4c(c3c2=O)CCCC4)cc1,29%,?,?,5%,?,13µM*

# Screening results (PubChem)
